Measurements: PubChem BioAssay (NCATS)
Where “and” joins values, the source holds several entries; their conditions need not be identical. Equal values may be shown once. Records with an inconclusive call do not appear. Where a call stands in place of a potency, no number is given. Some compounds were tested as several samples or in several runs, with calls that do not always agree. Calls of active or inactive are those of the source. The call rests on the fitted dose curve; in most records, active means well fitted cell-killing curve with a large enough effect; inconclusive means small, poorly fitted or top-dose-only effect; inactive means flat fitted curve, though single readings scatter.

Test: Cellular viability qHTS for adrenocortical cancer (ACC) cell line NCI-H295R (AID 1963990); further: nearly all actives have a fitted effect of over 60% in size
Conditions: CellTiter-Glo ATP luminescence, 48 h; series mostly up to 46.1 µM
Excerpt: PI: Naris Nilubol, MD Surgical Oncology Program, National Cancer Institute (NCI) National Institute of Health (NIH), Bethesda, Maryland Adrenocortical cancer (ACC) is a rare malignancy with poor survival outcomes and few treatment options. Currently, mitotane is the only FDA-approved therapy for ACC. Although adjuvant radiation therapy is rarely utilized, it has the potential to improve survival in select cases. Through a quantitative high-throughput drug screen (qHTS), we identified auranofin (AF), a thioredoxin reductase (TXNRD) inhibitor, as a promising candidate drug. This study aims to evaluate whether AF can enhance the efficacy of radiation therapy in the treatment of ACC. Two human ACC cell lines, SW-13 and NCI-H295R, were screened using the National Center for Advancing Translational Sciences (NCATS) Pharmaceutical Collection (NPC) and the Mechanism Interrogation PlatE (MIPE) library (~4,991 compounds). CellTiter-Glo (Cat # G7570, Promega, Madison, WI) was utilized to measure cell viability. Described herein are the results of the corresponding viability assay.
PROTOCOL TABLE (as described by Inglese J, Shamu CE and Guy RK. 2007) SEQUENCE No. (e.g., 1, 2, 3, etc.); […] (e.g., Cells, Incubation, Reagent, etc.); VALUE; DESCRIPTION. 1; Cells; 5 uL; white, solid-bottom, 1536-well tissue-culture treated plates. 2; Time; overnight culture at 37C with 5% CO2. 3; Compounds and control; 23 nL; Kalypsis pin tool (Wako USA) equipped with a 1536-well pin head to transfer to the assay plates. 4; Time; 48 hours; 37C with 5% CO2. 5; Reagent; 4 uL; CellTiter-Glo luminescent substrate mix. 6; Time; 20 min at room temperature. 7; Detection; Luminescence; ViewLux plate reader NOTES (numbers refer to Sequence numbers above) 1. NCI-H295R cells were harvested from a T175 flask and resuspended in ITS-supplemented DMEM serum-free medium at a concentration of 300 000 cells/mL. Then 5 uL of resuspended cells were dispensed into each well of white, solid-bottom, 1536-well tissue-culture-treated plates using a multidrop combi dispenser. The plates were covered with stainless steel gasket lids. 2-3. The plates were cultured overnight at 37C with 5% CO2. Twenty-three nL of compounds (eight selected concentrations from the NPC / MIPE) or positive control (10 mM stock of bortezomib) in DMSO was transferred to each well of the assay plate using a pin tool (Kalypsys, San Diego, CA, USA). The final concentration of the compounds in the 5 uL assay volume ranged from 0.5 nM to 46 uM. 4-6. After 48 hours of incubation at 37C and 5% CO2, 4 uL of CellTilter-Glo luminescent substrate mix (Promega, Madison, WI, USA) was added to each well. Then the plates were incubated for 20 minutes at room temperature. 7. After incubation, luminescence was measured using a ViewLux plate reader (PerkinElmer, Waltham, MA, USA) with a clear filter was used to measure the number of metabolically competent cells. To determine compound activity in the qHTS assay, the titration-response data for each sample was plotted and modeled by a four-parameter logistic fit yielding IC50 and efficacy (maximal response) values. Raw plate reads for each titration point were normalized relative to positive control ([…], 100% inhibition) and DMSO-only wells (basal, 0%). REFERENCES: Inglese J, Shamu CE and Guy RK, Reporting data from high throughput screening of small molecule libraries, Nature Chemical Biology, 2007, 3(8): 438-441. doi.org/10.1038/nchembio0807-438.

Row | SMILES | Potency
1 | CCC1(C2=NCCN2)Cc2ccccc2O1 (stereo not given) | inactive
2 | N[C@@H]1C[C@H]1c1ccccc1 | inactive
3 | C[C@]12CC[C@H]3[C@@H](CCC4=CC(=O)CC[C@@]43C)[C@H]1CC[C@H]2OC(=O)CCC1CCCC1 | inactive
4 | CCCOC(=O)Cc1ccc(OCC(=O)N(CC)CC)c(OC)c1 | inactive
5 | C[C@]12Cc3nonc3C[C@@H]1CC[C@@H]1[C@@H]2CC[C@@]2(C)[C@H]1CC[C@]2(C)O | 23.1 µM (active)
6 | CC(O)(CS(=O)(=O)c1ccc(F)cc1)C(=O)Nc1ccc(C#N)c(C(F)(F)F)c1 (stereo not given) | inactive
7 | NCc1cccnc1 | inactive
8 | Clc1ccccc1N1CCNCC1 | inactive
9 | O=C(Oc1ccc([N+](=O)[O-])cc1)N1CCC(C(O)(c2ccc3c(c2)OCO3)c2ccc3c(c2)OCO3)CC1 | inactive
10 | NN=C(N)N | inactive
11 | CCN(CC)C(C)C(=O)c1ccccc1 (stereo not given) | inactive
12 | CC(C(O)c1ccccc1)N(C)C/C=C/c1ccccc1 (stereo not given) | inactive
13 | C[C@]12COC(=O)C[C@@H]1CC[C@@H]1[C@@H]2CC[C@@]2(C)[C@H]1CC[C@]2(C)O | inactive
14 | O=c1[nH]c2ccc(Cl)cc2c(N[C@@H]2CN3CCC2CC3)c1-c1nc2ccccc2[nH]1 | 0.355 µM (active)
15 | OCCOc1ccccc1 | inactive
16 | CC(Cc1ccc2c(c1)OCO2)NO (stereo not given) | inactive
17 | Cc1ccccc1-n1c(Cn2cnc3c(N)ncnc32)nc2cccc(C)c2c1=O | inactive
18 | COc1cc(C)[nH]c(=O)c1CNC(=O)c1c(C)n([C@H](C)C2CCN(CC(F)(F)F)CC2)c2ccccc12 | inactive
19 | c1ccc2c(CN3CCNCC3)cccc2c1 | inactive
20 | COc1ccccc1N1CCNCC1 | inactive

Row | SMILES | Potency
21 | COc1cccc2c1C(=O)c1c(O)c3c(c(O)c1C2=O)C[C@@](O)(C(=O)CO)CC3OC1CC(N2CCOC(OC)C2)C(O)C(C)O1 (stereo not given in full) | 0.0501 µM (active)
22 | CC(N[C@H]1C[C@@H]1c1ccccc1)c1ccc2c(c1)OCCO2 (stereo not given in full) | inactive
23 | CC(C)(O)C(Cl)(Cl)Cl | inactive
24 | N[C@@H](Cc1ccc(N(CCCl)CCCl)cc1)C(=O)O | 28.2 µM (active)
25 | O=c1[nH]c2ccccc2n1CCCN1CCC(n2c(=O)[nH]c3cc(Cl)ccc32)CC1 | 16.4 µM (active) and inactive
26 | C=CCOC(Cn1ccnc1)c1ccc(Cl)cc1Cl (stereo not given) | inactive
27 | O=C1NCN(c2ccccc2)C12CCN(CCCOc1ccc(F)cc1)CC2 | inactive
28 | CCCN1CCC[C@@H]2Cc3nc(N)ncc3C[C@H]21 | inactive
29 | Oc1cc(Cl)ccc1Oc1ccc(Cl)cc1Cl | 3.16 µM (active) and 18.4 µM (active)
30 | CCOC(=O)NC(O)C(Cl)(Cl)Cl (stereo not given) | inactive
31 | CC(=O)[C@H]1CC[C@H]2[C@@H]3CC[C@H]4C[C@H](O)CC[C@]4(C)[C@H]3C(=O)C[C@]12C | inactive
32 | CCC1(CC)C(=O)C=CNC1=O | inactive
33 | CC(C)NCC(O)c1ccc(N)c(C#N)c1 (stereo not given) | inactive
34 | CC(Cc1ccccc1)NCCn1cnc2c1c(=O)n(C)c(=O)n2C (stereo not given) | inactive
35 | [N-]=[N+]=CC(=O)OC[C@H](N)C(=O)O | inactive
36 | CC[N+]1(CC)CCC(OC(=O)C(O)(c2ccccc2)c2ccccc2)C1 (stereo not given) | inactive
37 | COc1ccc2c(C(=O)c3ccc(Cl)cc3)c(C)n(CC(=O)O)c2c1 | inactive
38 | COC(=O)[C@@]12OC[C@]34[C@H]([C@@H](O)[C@@H]1O)[C@@]1(C)CC(=O)C(O)=C(C)[C@@H]1C[C@H]3OC(=O)[C@H](OC(=O)/C=C(\C)C(C)C)[C@@H]24 | 12.6 µM (active)
39 | O=C(O)c1cc(Oc2ccc(C(F)(F)F)cc2Cl)ccc1[N+](=O)[O-] | inactive
40 | NCCc1cc(O)c(O)cc1O | inactive
